Compound activity (PubChem)
D3 ag: activates the human D3 dopamine receptor; P35462; D3R DiscoveRx beta-arrestin cells, luminescence, 90 min; max activation, %; actives 0.58% (n = 410,000); AID 652048; in the data active means max activation above about 30%; further: 0% is about no effect
Target sequence (P35462 whole entry, looked up): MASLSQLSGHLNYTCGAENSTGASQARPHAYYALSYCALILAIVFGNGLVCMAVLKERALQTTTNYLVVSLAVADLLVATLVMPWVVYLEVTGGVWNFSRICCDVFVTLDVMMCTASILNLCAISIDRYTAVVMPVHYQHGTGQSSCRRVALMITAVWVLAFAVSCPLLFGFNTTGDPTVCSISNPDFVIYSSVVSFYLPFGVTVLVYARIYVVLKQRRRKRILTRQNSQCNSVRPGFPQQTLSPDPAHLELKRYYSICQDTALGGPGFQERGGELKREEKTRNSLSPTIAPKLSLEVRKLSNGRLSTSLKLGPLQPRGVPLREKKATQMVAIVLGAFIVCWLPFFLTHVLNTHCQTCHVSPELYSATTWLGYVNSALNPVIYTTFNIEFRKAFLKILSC
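Agonist-mode cell screen: cells plated at 1500/well and incubated overnight at 37 °C, then exposed to library compounds for 90 min at 37 °C. Detection reagent was added for 30–60 min at room temperature, and luminescence was read.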
PI5P4K alpha inh: PI5P4K alpha (human) kinase inhibition. PI5P4Kalpha enzyme, ADP-Glo luminescence, 60 min; active compounds read low. max response, %. actives 1.2% (n = 330,000); active means max response of -50% or lower; inconclusive means between -30% and -50%; inactive means -30% or higher; further: value at the top dose of about 77 µM; on the % scale 0 is the no-effect control and ±100 the full control effect
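Luminescence from ADP-Glo served as readout of PI5P4Kalpha activity in a qHTS format. Reaction: enzyme, substrate, compound, ATP at 5 microM final, 60 min at RT.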
PI4K2A block: PI4K2A (human) kinase inhibition | Q9BTU6 | purified PI4K2A, ADP-Glo luminescence, 1 h; active compounds read low | activity change, negative = inhibition, % at 76.9 µM | actives 0.13% (n = 420,000); in the data active means activity change below about -50%; inconclusive means mostly about -30% to -49%;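 further: -100% = wells without enzyme as full effect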
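Compounds are screened against recombinant PI4K2A using PI as substrate and ATP, the latter dispensed at 300 microM. Reactions run one hour at ambient temperature before ADP-Glo detection; full inhibition defined by wells lacking enzyme.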
LDHA inh: blocks human lactate dehydrogenase A; activity change, % (values are at about 110 or 230 µM); purified LDHA, NADH/diaphorase-resazurin fluorescence; active compounds read low; actives 0.15% (n = 480,000); P00338; in the data active means activity change below about -30%; inconclusive means mostly about -25% to -30%;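 further: plate controls were DMSO wells for no effect and wells without enzyme for full effect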
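Human LDH5 at 2 nM final in Tris HCl pH 7.4 with 0.06 mM NADH and 0.2 mM pyruvate, reacted 5 minutes at room temperature. Remaining NADH coupled via diaphorase/resazurin; resorufin fluorescence read at 0 and 20 minutes, normalized to enzyme-free and DMSO wells.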
DRD3 antagonist: D3 dopamine receptor (human) antagonism; P35462; D3R cells, DiscoveRx beta-arrestin luminescence, antagonist mode; active compounds read low; max response, negative = inhibition, %; actives 2.5% (n = 360,000); AID 652054; in the data active means max response below about -50%; inconclusive means no clear call, values can overlap the other calls; further: on the % scale 0 is the no-effect control and ±100 the full control effect
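Cells expressing the human receptor were seeded at 1500 cells/well, incubated overnight at 37 degrees C in 5% CO2, then exposed to library compounds with dopamine controls for 90 minutes at 37 degrees C before luminescent detection.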
* marks the source's active call; other numbers are inactive results; ? = inconclusive; · = no result given. Shown are actives, neighbours in structure and some others; about 3.3% of the full set was active somewhere.

SMILES	D3 ag	PI5P4K alpha inh	PI4K2A block	LDHA inh	DRD3 antagonist
CCC(C(=O)Nc1nnc(C)s1)c1ccccc1 (stereo not given)	·	·	·	0	·
COc1ccc(N2CCN(C(=O)CSc3nnc4c5cc(C)ccc5n(C)c4n3)CC2)cc1	43*	·	-2	-1	21
COc1ccccc1N1CCN(CC(=O)Nc2nnc(C)s2)CC1	·	·	·	-2	·
C1COCCNCCOCCOCCN1	1	0	-3	-4	-92*
CCOC(=O)Cc1nnc(NC(=O)CSc2ccc(Cl)cc2)s1	-1	·	-1	3	-53*
CO/N=C/c1ccc(N2CCN(C(=O)c3cccc(C(F)(F)F)c3)CC2)c([N+](=O)[O-])c1	52*	·	3	-3	45
CCOc1ccccc1C(=O)NC1CCN(Cc2ccccc2)CC1	-11	5	4	2	-73*
CNc1ccc(C=C2C=Cc3ccccc32)cc1	-1	5	0	-1	-25
COCCNC(=S)N(CCc1c(C)[nH]c2ccccc12)Cc1cc(OC)c(OC)c(OC)c1	·	·	·	1	·
O=C(NC1CCN(Cc2ccccc2)CC1)c1cncc(Br)c1	-22	2	-1	0	-86*
Cc1cc(C)c2c(CC(=O)Nc3cccnc3)coc2c1	·	·	·	0	·
Cc1ccc(C)c(N2CCN(CCCNC(=O)Cn3cccc3C(=O)c3ccccc3)CC2)c1	-16	2	3	-2	-68*
Cc1ccc(S(=O)(=O)c2nc(NCCN(C)C)sc2Cl)cc1	-1	20	2	-3	-68*
O=C(c1ccc2c3n(nc2c1)-c1ccccc1CO3)N1CCCCC1	9	-22	?	0	?
COc1ccc(NC(=O)c2ccc3c(c2)NC(=O)CCS3)cn1	·	·	·	10	·
O=C(Cc1csc(N2CCOCC2)n1)N/N=C/c1ccc(O)c(O)c1O	-13	-60*	-9	38	-57*
CCC(CO)NS(=O)(=O)c1ccc(Cl)c2ccccc12 (stereo not given)	·	·	·	9	·
COc1ccc(OC)c(NC(=S)Nc2ccccc2)c1	-6	-2	0	2	-18
O=S(c1ccc2ccccc2c1)c1cnns1 (stereo not given)	-9	3	4	4	-55*
Cc1ccc2c(C)c(CCC(=O)Nc3ccccc3Br)c(=O)oc2c1	·	·	·	-1	·
O=C(c1ccco1)N1CCN(CCOCCOc2cccc3ccccc23)CC1	89*	·	-6	1	-6
CC1CC(C)CN(CCOc2cccc(Cl)c2Cl)C1 (stereo not given)	16	-5	1	-12	-71*
O=C(Nc1ccc(Cc2ccc(NC(=O)C(F)(F)F)c(Cl)c2)cc1Cl)C(F)(F)F	·	·	·	-19	·
OCCN1CCN(C(=S)c2ccc(Cl)cc2)CC1	-10	-16	-5	0	6
O=C(Nc1scc(-c2ccccc2)c1C(=O)O)c1ccc(F)cc1	3	?	-4	-2	20
SMILES	D3 ag	PI5P4K alpha inh	PI4K2A block	LDHA inh	DRD3 antagonist
CC1(C)CN=C(SCc2ccc(C#N)cc2)NC1	·	·	·	-6	·
CCOC(=O)Cc1[nH]nc2c1C(C1C=CCCC1)C(C#N)=C(N)O2 (stereo not given)	0	-51*	5	-2	-1
Cn1c(-c2ccc(F)c(F)c2)cc2onc(-c3ccccc3)c2c1=O	35*	11	2	-9	20
C/C(=N\NC(=O)c1ccc(Br)cc1)c1cccc(NC(=O)c2cccnc2)c1	-12	3	10	-6	-5
CCN(CC)CCN(C)Cc1ccc(Br)cc1	-25	·	0	?	-55*
Cc1[nH]c2ccc(C(=O)NCCN3CCCCCC3)cc2c1C	-19	5	-12	0	-70*
CC(C)c1ccc(NC(=O)CN(c2ccnn2C(C)C)S(=O)(=O)c2ccccc2)cc1	·	·	·	12	·
CCOc1ccc(CNC(=O)c2ccc3c(c2)N(CC)CCS3)cc1	-13	2	-6	-1	-67*
CC(=O)N1N=C(c2ccccc2)CC1c1cccc([N+](=O)[O-])c1 (stereo not given)	-9	0	-13	0	?
Cc1nnc(NC(=O)c2nn(C(C)C)c(=O)c3ccccc23)s1	·	·	·	3	·
Cc1cc(C)c(/C=C/c2ccc3ccccc3n2)c(C)c1	·	·	·	10	·
CC1CCC(=O)N(CCSc2ccccc2)CC1 (stereo not given)	-6	-13	6	-3	13
CCN(CC)S(=O)(=O)c1ccc(N2CCN(CCOc3ccc(OC)cc3)CC2)nc1	61*	-7	1	-5	-6
C=CCn1c(SCC(=O)c2ccc(O)c(O)c2)nnc1-c1ccc(C)cc1	26	-3	-2	1	15
Cc1ccccc1OCc1nnc(SCC(=O)O)n1-c1ccccc1	-10	?	1	-2	8
COc1cc(/C=C2\SC(=S)N(NC(=O)c3ccc(O)c(OC)c3)C2=O)ccc1O	-16	?	-18	-9	-75*
C=CCc1cc(OC)ccc1OCCN(C)Cc1ccccc1	-26	-6	-7	-9	-59*
Cc1ccc(NC(=S)NNc2ncc(C(F)(F)F)cc2Cl)cc1	-36	-6	2	-8	-68*
COC(=O)c1cnc(NC(=O)Cc2ccc3ccccc3c2)s1	·	·	·	12	·
CCN(CCCNC(=O)CN1N=C(c2ccc(C)cc2)CCC1=O)c1ccccc1	-28	·	-6	6	·
Cc1ccc(-n2c3c(c(=O)[nH]c2=O)C(C(F)(F)F)(C(F)(F)F)N=C(c2ccco2)N3)cc1	·	·	·	5	·
COc1cc(C(=O)OCC(=O)NCCC2=CCCCC2)cc(OC)c1OC	-5	0	-2	-2	12
Cn1c(=O)[nH]c(=O)c2c1nc(N1CCN(Cc3ccccc3Cl)CC1)n2C/C=C/c1ccccc1	·	·	·	3	·
COc1ccccc1-c1nc(SCc2cc(=O)n3c4c(sc3n2)CCCC4)n[nH]1	·	·	·	-33*	·
CCOC(=O)[C@H]1[C@H]2COc3ccc(Br)cc3[C@@H]2N2C(=O)c3ccc(Cl)cc3NC(=O)[C@@]12C	-27	-7	-3	1	-75*
SMILES	D3 ag	PI5P4K alpha inh	PI4K2A block	LDHA inh	DRD3 antagonist
CCN(CC)CCOc1ccc2c(c1)C(=NO)c1cc(OCCN(CC)CC)ccc1-2	-30	·	0	0	?
CC(C)C[C@H]1C(=O)N2CCC[C@H]2[C@]2(O)O[C@](NC(=O)[C@@H]3C=C4c5cccc6[nH]c(Br)c(c56)C[C@H]4N(C)C3)(C(C)C)C(=O)N12	39*	·	0	·	·
CCC(C)NCCOc1cccc(Br)c1 (stereo not given)	0	-9	-1	-24	-72*
Nc1c(/C=C2/C=CC(=O)C(O)=C2)c(=O)nc2sc(CC(=O)N3CCCCC3)nn12	5	-11	-6	3	-25
Cc1cc(-c2nc3cccnc3s2)ccc1NS(=O)(=O)c1cccs1	11	?	-1	-3	12
Cc1nc(C(=O)N(C)C)nn1-c1ccc(Cl)cc1Cl	-1	2	0	-16	-13
